According to PubChem BioAssay AID624094 (National Center for Advancing Translational Sciences (NCATS), 2012):
Records with an inconclusive call do not appear. Calls of active or inactive are those of the source. Calls follow the shape of the dose curve; as a rule, active = well fitted inhibition curve with a large enough effect; inconclusive = small, poorly fitted or top-dose-only effect; inactive = flat fitted curve, though single readings scatter.

Molecular target: Dual specificity protein kinase CLK4 (Homo sapiens) (UniProt Q9HAZ1)
Experiment: Confirmation Assay for Inhibitors of Clk4 (Kinase-Glo Assay): KU probe
Method in brief: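 RS repeat peptide (100 uM) and ATP (1 uM) phosphorylated by 25 nM Clk4 (final) in Tris pH 7.5 with MgCl2, EGTA, DTT and Triton X-100. After 4.5 h at room temperature, remaining ATP read as Kinase-Glo luminescence.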

Dual specificity protein kinase CLK4 (Homo sapiens), sequence (Q9HAZ1 whole entry, looked up): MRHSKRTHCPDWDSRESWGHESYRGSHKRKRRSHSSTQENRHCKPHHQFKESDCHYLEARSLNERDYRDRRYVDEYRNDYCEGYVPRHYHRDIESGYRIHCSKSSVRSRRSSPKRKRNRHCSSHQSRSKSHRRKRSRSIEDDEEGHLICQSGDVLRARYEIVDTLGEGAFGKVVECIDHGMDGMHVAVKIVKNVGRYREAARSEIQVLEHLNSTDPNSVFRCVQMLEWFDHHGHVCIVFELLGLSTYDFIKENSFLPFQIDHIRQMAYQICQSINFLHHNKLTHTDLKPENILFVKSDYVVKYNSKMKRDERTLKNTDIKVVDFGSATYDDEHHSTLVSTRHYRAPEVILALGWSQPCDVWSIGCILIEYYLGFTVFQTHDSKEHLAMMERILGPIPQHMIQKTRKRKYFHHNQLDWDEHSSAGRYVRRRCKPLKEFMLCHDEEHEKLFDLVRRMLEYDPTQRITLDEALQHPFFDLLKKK

| SMILES | Potency |
| --- | --- |
| Clc1ccc(CNc2nccc(-c3ccc4c(c3)OCO4)n2)cc1Cl | 41.2 nM (active) |
| FC(F)(F)c1cccc(Nc2nccc(-c3ccc4c(c3)OCO4)n2)c1 | 65.4 nM (active) |
| O=[N+]([O-])c1cc(Nc2nccc(-c3ccc4c(c3)OCO4)n2)cc(C(F)(F)F)c1 | 104 nM (active) |
| Clc1cc(Cl)cc(CNc2ncncc2-c2ccc3c(c2)OCO3)c1 | 130 nM (active) |
| Cc1noc(C)c1-c1nccc(NCc2ccc(Cl)cc2)n1 | inactive |
| c1cncc(CNc2nccc(-c3ccc4[nH]ncc4c3)n2)c1 | 26 nM (active) |
| CCCNc1ncnc2ccc(-c3ccc4c(c3)OCO4)cc12 | 58.2 nM (active) |
| c1cc(CNc2ccnc(-c3ccc4c(c3)OCO4)n2)ccn1 | 16400 nM (active) |
| COc1cccc(-c2nccc(NCc3ccc(C)cc3)n2)c1 | 23200 nM (active) |
| c1cncc(CNc2nccc(-c3ccc4cn[nH]c4c3)n2)c1 | 41.2 nM (active) |
| c1ccc(CNc2ccnc(-c3ccc4c(c3)OCO4)n2)cc1 | 23200 nM (active) |
| COc1ccc(CNc2ccnc(-c3c(C)noc3C)n2)cc1 | inactive |
| c1cc(-c2ccc3c(c2)OCO3)nc(Nc2ccc3c(c2)OCO3)n1 | 116 nM (active) |
| Clc1cc(Cl)cc(CNc2cc(-c3ccc4c(c3)OCO4)ncn2)c1 | 1640 nM (active) |
| CN(C)c1ccc(-c2nccc(NCc3cccs3)n2)cc1 | 9230 nM (active) |
| CC(C)(C)CNc1ncnc2ccc(-c3ccc(C(=O)O)o3)cc12 | 463 nM (active) |
| CCN(C)c1ncnc2ccc(-c3ccc4c(c3)OCO4)cc12 | 36.8 nM (active) |
